Test results as given in PubChem BioAssay (Tox21).
Records with an inconclusive call do not appear. Calls of active or inactive are those of the source. Unless noted, calls come from the whole dose curve.

Tests used:
[1] = Nuclear factor erythroid 2-related factor 2/antioxidant responsive element (Nrf2/ARE) small molecule agonists: qHTS cell viability counter screen in human keratinocytes (AID 1919968; active = well fitted curve in the direction sought with a large enough effect in the repeat runs; an effect the other way counts as inactive or inconclusive; note: nearly all actives have a fitted effect of over 55% in size)
In short: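 After a 5 h attachment period, ARE-reporter keratinocytes were dosed with compounds in DMSO and then cultured 23 h at 37 C. Cell viability came from CellTiter-Fluor signal read after a further 1 h.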

[2] = Nuclear factor erythroid 2-related factor 2/antioxidant responsive element (Nrf2/ARE) small molecule agonists: luciferase reporter gene qHTS assay in human keratinocytes (AID 1919969); note: nearly all actives have a fitted effect of over 35% in size
[3] = target: Gonadotropin-releasing hormone receptor (Homo sapiens) (UniProt P30968); test: Human gonadotropin-releasing hormone receptor (GnRHR) small molecule agonists, calcium flux assay in GnRHR-HEK293 cells (AID 1920063); note: nearly all actives have a fitted effect of over 35% in size
In short: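 We seeded human GnRHR-expressing HEK293 cells for 18 hours, loaded them with calcium dye for an hour at 37 C, added test compounds, and recorded fluorescence intensity kinetically for three minutes.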

[4] = target: KiSS-1 receptor (Homo sapiens) (UniProt Q969F8); test: Human kisspeptin (KISS1R) small molecule agonists, calcium flux assay in KISS1R-HEK293 cells (AID 1920064; active = well fitted curve in the direction sought with a large enough effect in the repeat runs; an effect the other way counts as inactive or inconclusive)
In short: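 Kinetic calcium assay, 1 s sampling over 3 min at Ex/Em 480/540, in HEK293 cells engineered with human KISS1R; compounds delivered in DMSO after 1 h dye loading.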

[5] = G protein-coupled receptor (GPCR) small molecule agonists, calcium flux assay: HEK293 wild type cell line counter screen (AID 1920065)
In short: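 Calcium-sensitive dye, loaded 1 h at 37 C into cells cultured 18 h, reports compound-evoked calcium release as fluorescence (Ex/Em 480/540), measured over 3 min. Agonist mode; 15-point titrations, triplicate.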

[6] = p53 small molecule agonists, cell-based qHTS assay with human liver microsomes (AID 1963577)
In short: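 Fluorescence of the beta-lactamase reporter in p53RE-bla cells, detected with LiveBLAzer substrate (2 h, room temperature, dark), served as the read-out after 16 h compound exposure at 37 C with human liver microsomes and NADPH, each 0.5 mg/mL final.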

[7] = p53 small molecule agonists, cell-based qHTS assay with rat liver microsomes (AID 1963578)
In short: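 Cells carrying a p53 response element–beta-lactamase reporter were plated and rested 5 h, then dosed with compound in DMSO plus rat liver microsomes and NADPH, each at 0.5 mg/mL final. After 16 h at 37 C, LiveBLAzer substrate was added for 2 h.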

[8] = p53 small molecule agonists, cell-based qHTS assay with human liver microsomes: qHTS cell viability counter screen (AID 1963579); note: nearly all actives have a fitted effect of over 45% in size
In short: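 Cytotoxicity counter screen: p53RE-bla, 4,000 cells/well; 5 h settle, 37 C/5% CO2; cpd + HLM 0.5 mg/mL + NADPH 0.5 mg/mL (final); 16 h, 37 C; CellTiter-Glo, 30 min RT, luminescence.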

[9] = p53 small molecule agonists, cell-based qHTS assay with rat liver microsomes: qHTS cell viability counter screen (AID 1963580); note: nearly all actives have a fitted effect of over 45% in size
In short: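 HCT-116 p53RE-bla, 4,000 cells/well, 5 h pre-incubation; cpd + rat liver microsomes 0.5 mg/mL + NADPH 0.5 mg/mL (final); 16 h, 37 C; CellTiter-Glo, 30 min RT; luminescence.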

[10] = p53 small molecule agonists, cell-based qHTS assay: qHTS cell viability counter screen (AID 1963581); note: nearly all actives have a fitted effect of over 45% in size
In short: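 Following 5 h attachment, HCT-116 p53RE-bla cells took up compound for 16 h at 37 C; the reporter was read with B/G FRET substrate (2 h RT), and viability then via CellTiter-Glo ATP luminescence.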

[11] = p53 small molecule agonists, cell-based qHTS assay (AID 1963582; active = well fitted activation curve with a large enough effect in the signal ratio in the repeat runs, not every such curve was filed as active; the % refers to the signal ratio)
In short: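 In this cell-based concentration-response screen, a p53 response element drives beta-lactamase; cells received DMSO-borne compounds after 5 h culture and were incubated a further 16 h before FRET substrate development.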

[12] = target: 5-hydroxytryptamine receptor 2A (Homo sapiens) (UniProt P28223); test: 5-hydroxytryptamine receptor 2A (HTR2A) small molecule antagonists, cell-based qHTS assay (AID 1963586); note: nearly all actives have a fitted effect of over 45% in size
In short: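 Antagonist-mode intracellular calcium assay: DOI (4 nM) added after 5 min compound pre-incubation at room temperature to dye-loaded HTR2A-CHO cells. Fluorescence followed for 3 min, sampled every second.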

[13] = target: 5-hydroxytryptamine receptor 2A (Homo sapiens) (UniProt P28223); test: 5-hydroxytryptamine receptor 2A (HTR2A) small molecule agonists, cell-based qHTS assay (AID 1963587); note: nearly all actives have a fitted effect of over 30% in size
In short: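 Kinetic calcium-flux fluorescence (2 min, 1 sec intervals) after compound addition in agonist mode. HTR2A-CHO cells were cultured 18 h, then dye-loaded 1 h at 37 C.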

[14] = target: Muscarinic acetylcholine receptor M1 (Homo sapiens) (UniProt P11229); test: Cholinergic receptor muscarinic 1 (CHRM1) small molecule agonists, cell-based qHTS assay (AID 1963589); note: nearly all actives have a fitted effect of over 35% in size
In short: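 Measures agonist-induced intracellular calcium rise. Stable human CHRM1 CHO line, 1 h dye load at 37 C, compounds from DMSO, kinetic fluorescence read.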

[15] = cAMP Responsive Elements (CRE) small molecule antagonists, cell-based qHTS assay (AID 1963591; active = well fitted inhibition curve with a large enough effect in the signal ratio in the repeat runs, not every such curve was filed as active; the % refers to the signal ratio)
In short: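 HEK293T cells carrying a CRE-driven beta-lactamase reporter receive compound and NKH477 (0.25 uM final) for 3 h. Fluorescence from LiveBLAzer B/G FRET substrate is read after 2 h at room temperature.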

[16] = target: D(2) dopamine receptor (Homo sapiens) (UniProt P14416); test: Dopamine D2 receptor (DRD2) small molecule agonists, cell-based qHTS assay (AID 1963594); note: nearly all actives have a fitted effect of over 35% in size
In short: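 cAMP accumulation in DRD2-HEK293 cells measured by HTRF after 1 h detection; compounds added 10 min before NKH477 (200nM […]) forskolin-analogue stimulation, 30 min at room temperature, with Ro20-1724 present at 0.1 mM final.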

[17] = target: D(2) dopamine receptor (Homo sapiens) (UniProt P14416); test: Dopamine D2 receptor (DRD2) small molecule antagonists, cell-based qHTS assay (AID 1963595; active = well fitted inhibition curve with a large enough effect in the signal ratio in the repeat runs, with a control signal flat; the % refers to the signal ratio)
In short: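 Human DRD2 antagonist qHTS measuring cAMP by HTRF. The cells are exposed to compound for 10 min, then to NKH477 (200 nM) and quinpirole (12 nM) for 30 min at RT, with Ro20-1724 (0.1 mM) present throughout.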

[18] = cAMP Responsive Elements (CRE) small molecule agonists, cell-based qHTS assay (AID 1963590)
In short: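 A CRE-responsive beta-lactamase reporter in HEK 293T cells was used. Treatment ran 3 h at 37 C; detection used LiveBLAzer B/G FRET substrate for 2 h at room temperature.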

[19] = target: Beta-2 adrenergic receptor (Homo sapiens) (UniProt P07550); test: Adrenergic beta2 receptor (ADRB2) small molecule antagonists, cell-based qHTS assay (AID 1963592); note: series mostly up to about 92 µM; nearly all actives have a fitted effect of over 50% in size
In short: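 Cells (CHO, stable ADRB2 overexpression) incubated 18-20hr at 37C; compounds added from DMSO; agonist mix (1nM isoproterenol, 100uM IBMX, 25uM Ro-20-1724) added; 0.5hr RT; d2-cAMP and anti-cAMP-cryptate added; 1hr RT; 665/615 nm read.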

Measured: Potency

Chain of D(2) dopamine receptor (Homo sapiens) (P14416 whole entry, looked up): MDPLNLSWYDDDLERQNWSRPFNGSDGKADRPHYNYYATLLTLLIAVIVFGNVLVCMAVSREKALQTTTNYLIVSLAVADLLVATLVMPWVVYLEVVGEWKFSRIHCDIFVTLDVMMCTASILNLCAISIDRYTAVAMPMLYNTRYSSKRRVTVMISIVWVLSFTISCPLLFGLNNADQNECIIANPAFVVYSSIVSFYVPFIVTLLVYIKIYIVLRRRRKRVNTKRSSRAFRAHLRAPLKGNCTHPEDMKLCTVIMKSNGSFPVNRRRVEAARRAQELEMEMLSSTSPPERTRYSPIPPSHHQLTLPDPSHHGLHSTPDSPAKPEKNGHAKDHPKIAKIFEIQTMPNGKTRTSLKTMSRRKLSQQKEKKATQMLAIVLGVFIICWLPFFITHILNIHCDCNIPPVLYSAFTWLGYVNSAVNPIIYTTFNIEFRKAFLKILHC
Chain of Gonadotropin-releasing hormone receptor (Homo sapiens) (P30968 whole entry, looked up): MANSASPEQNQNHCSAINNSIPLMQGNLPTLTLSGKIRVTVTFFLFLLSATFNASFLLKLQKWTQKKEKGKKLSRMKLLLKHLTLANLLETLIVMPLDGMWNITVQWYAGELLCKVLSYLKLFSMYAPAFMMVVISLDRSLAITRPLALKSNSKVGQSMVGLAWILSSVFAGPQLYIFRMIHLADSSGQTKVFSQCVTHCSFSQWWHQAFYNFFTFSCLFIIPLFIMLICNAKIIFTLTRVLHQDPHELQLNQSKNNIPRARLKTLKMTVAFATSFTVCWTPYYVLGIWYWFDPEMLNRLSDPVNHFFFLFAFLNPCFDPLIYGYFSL
Chain of KiSS-1 receptor (Homo sapiens) (Q969F8 whole entry, looked up): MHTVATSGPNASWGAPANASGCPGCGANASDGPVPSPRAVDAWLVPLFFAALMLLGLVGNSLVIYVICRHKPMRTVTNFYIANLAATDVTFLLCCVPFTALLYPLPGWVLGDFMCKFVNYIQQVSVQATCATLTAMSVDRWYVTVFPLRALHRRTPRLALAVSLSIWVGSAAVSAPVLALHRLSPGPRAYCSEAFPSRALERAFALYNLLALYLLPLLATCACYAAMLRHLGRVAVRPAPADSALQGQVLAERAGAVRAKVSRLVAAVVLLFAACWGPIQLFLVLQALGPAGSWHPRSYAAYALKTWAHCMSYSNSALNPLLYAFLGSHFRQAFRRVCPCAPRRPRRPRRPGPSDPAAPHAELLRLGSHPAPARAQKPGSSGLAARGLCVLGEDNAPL
Chain of 5-hydroxytryptamine receptor 2A (Homo sapiens) (P28223 whole entry, looked up): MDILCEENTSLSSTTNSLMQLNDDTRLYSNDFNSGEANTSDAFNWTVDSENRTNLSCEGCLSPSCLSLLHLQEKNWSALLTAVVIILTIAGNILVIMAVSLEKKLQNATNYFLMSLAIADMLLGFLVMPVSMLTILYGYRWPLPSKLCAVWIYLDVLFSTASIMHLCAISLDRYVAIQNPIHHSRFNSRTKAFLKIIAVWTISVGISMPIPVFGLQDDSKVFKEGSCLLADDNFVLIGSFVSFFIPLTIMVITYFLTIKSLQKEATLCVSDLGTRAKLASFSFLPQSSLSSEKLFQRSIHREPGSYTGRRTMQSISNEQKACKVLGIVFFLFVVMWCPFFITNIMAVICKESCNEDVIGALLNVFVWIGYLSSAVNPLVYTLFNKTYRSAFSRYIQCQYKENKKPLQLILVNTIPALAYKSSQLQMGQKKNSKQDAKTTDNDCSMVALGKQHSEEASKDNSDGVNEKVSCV
Chain of Muscarinic acetylcholine receptor M1 (Homo sapiens) (P11229 whole entry, looked up): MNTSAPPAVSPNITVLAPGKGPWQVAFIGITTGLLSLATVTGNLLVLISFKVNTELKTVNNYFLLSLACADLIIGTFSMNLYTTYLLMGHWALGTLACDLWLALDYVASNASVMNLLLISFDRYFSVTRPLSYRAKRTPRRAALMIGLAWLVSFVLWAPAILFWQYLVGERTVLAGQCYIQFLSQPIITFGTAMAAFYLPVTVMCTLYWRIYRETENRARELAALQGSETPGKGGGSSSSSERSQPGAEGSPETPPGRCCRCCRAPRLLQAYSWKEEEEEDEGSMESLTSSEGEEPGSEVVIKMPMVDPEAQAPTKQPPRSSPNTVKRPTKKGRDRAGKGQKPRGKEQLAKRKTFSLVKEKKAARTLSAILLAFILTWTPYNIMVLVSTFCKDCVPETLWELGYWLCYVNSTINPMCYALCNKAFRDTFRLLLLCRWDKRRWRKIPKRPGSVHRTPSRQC
Chain of Beta-2 adrenergic receptor (Homo sapiens) (P07550 whole entry, looked up): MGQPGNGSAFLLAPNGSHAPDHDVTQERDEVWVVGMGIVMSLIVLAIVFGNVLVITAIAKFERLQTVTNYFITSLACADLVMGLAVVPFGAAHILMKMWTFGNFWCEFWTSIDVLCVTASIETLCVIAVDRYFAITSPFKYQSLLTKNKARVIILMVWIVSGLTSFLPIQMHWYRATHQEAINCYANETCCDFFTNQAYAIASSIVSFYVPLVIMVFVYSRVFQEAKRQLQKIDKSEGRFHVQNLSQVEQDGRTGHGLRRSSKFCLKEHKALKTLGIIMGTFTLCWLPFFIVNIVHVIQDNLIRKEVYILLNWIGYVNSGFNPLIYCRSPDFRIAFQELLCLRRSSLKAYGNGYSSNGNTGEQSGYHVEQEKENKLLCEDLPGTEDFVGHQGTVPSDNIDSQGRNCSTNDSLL

CCCC(C)C(=O)OCC (stereo unspecified)
inactive: [1] | [2] | [3] | [4] | [5] | [6] | [7] | [8] | [9] | [10] | [11] | [12] | [13] | [14] | [15] | [16] | [17]

N#C/C(=C1\SCC(c2ccccc2Cl)S1)n1ccnc1 (stereo unspecified)
inactive: [1] | [2] | [3] | [4] | [5] | [6] | [7] | [8] | [9] | [10] | [11] | [12] | [13] | [14] | [18] | [15] | [17]

CC(CC(=O)O)CC(C)(C)C (stereo unspecified)
inactive: [1] | [2] | [3] | [4] | [5] | [6] | [7] | [8] | [9] | [10] | [11] | [12] | [13] | [14] | [18] | [15] | [19] | [17]

C[N+](C)(C)CCCCCCCCCC[N+](C)(C)C
inactive: [1] | [2] | [3] | [4] | [5] | [6] | [7] | [8] | [9] | [10] | [11] | [12] | [13] | [14] | [18] | [15] | [19] | [16] | [17]
